Test results taken from PubChem BioAssay AID2174 (The Scripps Research Institute Molecular Screening Center, 2009).
In all, about 320,000 compounds went through this assay and about 500 (0.16%) were called active.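 The calls were made as follows: active = inhibition above the mean of all tested compounds plus 3 SD, set per campaign (cut at about 14% in these data); inactive = the rest.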 For the sample, actives were picked, then their nearest neighbours and some compounds at random.

These compounds were tested against Acyl-protein thioesterase 1 (Homo sapiens) (UniProt O75608) (assay: LYPLA1 inhibitors, primary screen, counter-screen for PME1 inhibitor project, biochemical, fluorescence polarization, FP-Rh probe ABPP (AID 2174;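 also: inhibitors block serine hydrolase probe labeling of LYPLA1 so polarization falls; 0% = enzyme with DMSO and 100% = wells lacking LYPLA1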)). Conditions: recombinant LYPLA1, FP-Rh probe fluorescence polarization; at 5.9 µM; active compounds read high.
Acyl-protein thioesterase 1 (Homo sapiens), sequence (O75608 whole entry, looked up): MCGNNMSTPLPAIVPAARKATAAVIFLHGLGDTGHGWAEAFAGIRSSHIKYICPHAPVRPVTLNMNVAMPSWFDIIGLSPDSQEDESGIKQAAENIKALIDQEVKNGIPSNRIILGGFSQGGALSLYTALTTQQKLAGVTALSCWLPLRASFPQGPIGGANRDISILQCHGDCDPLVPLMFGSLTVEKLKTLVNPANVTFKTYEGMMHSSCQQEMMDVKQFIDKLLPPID
In the case of `O=C(c1ccco1)N1CCN(CC(=O)N(C2CCCCC2)C2CCS(=O)(=O)C2)CC1` (stereo not given), the inhibition is reported as 5.75% (inactive). With `CCCCCCNCCn1cnc2c(N)ncnc21` the inhibition was -4.2% (inactive). `O=C(N/N=C/c1ccsc1)c1cc(O)cc(O)c1` was tested, and the inhibition was 3.13% (inactive). `CC1(C)OC(=O)C(=CNC(CO)C(=O)O)C(=O)O1` (stereo not given) was tested, and the inhibition was -1.91% (inactive). `O=C(c1ccc(-c2ccccc2)cc1)C1CCCN(C(=O)c2cncs2)C1` (stereo not given) was tested, and the inhibition was 24% (active). With `COc1ccc2c(c1)OC(O)(C(F)(F)C(F)F)CC2=O` (stereo not given) the inhibition was 0.29% (inactive). `COc1ccc(/C=C(\NC(=O)c2ccccc2)C(=O)NCCN2CCOCC2)cc1OC` was tested, and the inhibition was -3.08% (inactive). In the case of `CCOC(=O)C1(CC2CCCCO2)CCN(Cc2nc(-c3cccs3)oc2C)CC1` (stereo not given), the inhibition is reported as -3.08% (inactive). For `O=C1CN(C(=O)COc2c(Cl)cccc2Cl)c2ccccc2N1`, the inhibition was -0.08% (inactive). `CCOC(=O)c1c(/N=C/c2cc(C)ccc2O)sc2c1CCC2` was tested, and the inhibition was -3.88% (inactive). `COc1ccc(C2CC(c3cccs3)Nc3nnnn32)cc1` (stereo not given) was tested, and the inhibition was 0.92% (inactive). In the case of `CN1C(=O)c2ccccc2C(C(=O)NCCCN2CCCC2)C1c1c[nH]c2ccccc12` (stereo not given), the inhibition is reported as 3.18% (inactive). `COc1ccc(CCNC(=O)CSc2nc(-c3ccc(OC)c(OC)c3)ccc2C#N)cc1` was tested, and the inhibition was -12.1% (inactive). `COC(=O)c1ccc(SCc2ccccc2)nc1` was tested, and the inhibition was -1.56% (inactive). `Cc1nc(C(=O)N2CCCC(C(=O)c3ccc(Cl)cc3)C2)cs1` (stereo not given) was tested, and the inhibition was -0.29% (inactive). `COc1ccccc1N1CC(C(=O)NCCN2C(=O)S/C(=C\c3cccnc3)C2=O)CC1=O` (stereo not given) was tested, and the inhibition was -0.75% (inactive). `CCOc1ccc(C(=O)NC(=S)Nc2ccc(NC(=O)C(C)C)cc2)cc1[N+](=O)[O-]` was tested, and the inhibition was 2.01% (inactive). For `O=C(COc1ccc(Cl)cc1)N1CCN(c2cccc(C(F)(F)F)c2)CC1`, the inhibition was 20.5% (active). In the case of `CCCCn1c(N)c(N(CC(C)C)C(=O)C2CSC3(C)CCC(=O)N23)c(=O)[nH]c1=O` (stereo not given), the inhibition is reported as -1.21% (inactive). `O=C(O)CCS(=O)(=O)c1ccc(-c2ccccc2)cc1` was tested, and the inhibition was -0.07% (inactive). With `CC(C)(C)c1ccc(CCC2OCC(CN3CCOCC3)O2)cc1` (stereo not given) the inhibition was -1.79% (inactive). `CCCc1ccc(OCC(O)CN2CCN(C(=O)OCC)CC2)cc1` (stereo not given) was tested, and the inhibition was 2.73% (inactive). `CCOc1ccccc1N1CCN(C(=O)c2ccc3[nH]c(C)c(C)c3c2)CC1` was tested, and the inhibition was 14.2% (active). For `COc1ccc(-c2nc(CS(=O)CC(=O)NCc3ccccc3)c(C)o2)cc1OC` (stereo not given), the inhibition was -1.5% (inactive). In the case of `COc1ccc(/C=C/c2noc(-c3ccccc3OC(C)=O)n2)cc1`, the inhibition is reported as -1.21% (inactive). `O=C1CC(C(F)(F)C(F)(F)C(F)(F)C(F)(F)F)=Nc2ccccc2N1` was tested, and the inhibition was 0.46% (inactive). In the case of `CCC(Cc1ccccc1)NC(=O)C1CCCCC1` (stereo not given), the inhibition is reported as -0.48% (inactive). `CCn1cc(CN2CCC(C(=O)Nc3cccc(-c4cccc(Cl)c4)c3)CC2)c(C)n1` was tested, and the inhibition was -1.53% (inactive). For `CCOc1ccc(N2CC(C(=O)NCCN3C(=O)S/C(=C\c4cccnc4)C3=O)CC2=O)cc1` (stereo not given), the inhibition was 7.93% (inactive). For `COc1cccc(NC(=O)N2C3CCCC2CC(NC(C)=O)C3)c1` (stereo not given), the inhibition was -0.11% (inactive). For `CCCCCCCCCCCC(=O)O`, the inhibition was 1.07% (inactive). For `CCOC(=O)C1=C(CC)Nc2ccccc2N=C1NC(=O)c1cccc(S(=O)(=O)N2CCCC2)c1`, the inhibition was -0.79% (inactive). `CC(=O)Nc1ccc(C(=O)N(C2=NC(C)CS2)c2ccc(Cl)cc2)cc1` (stereo not given) was tested, and the inhibition was -16.3% (inactive). With `C=CCSC(CC)(CC)C(N)=O` the inhibition was 6.47% (inactive). `CCN(Cc1ccccc1)S(=O)(=O)c1cc(C(=O)O)ccc1OC` was tested, and the inhibition was -4.32% (inactive). In the case of `COc1ccccc1C(CNC(=O)c1cccc(S(=O)(=O)Nc2ccc(F)cc2)c1)N(C)C` (stereo not given), the inhibition is reported as -0.85% (inactive). For `Cc1cccc(-n2c(SCC(N)=O)nc3c(c2=O)C2(CCCCC2)Cc2ccccc2-3)c1`, the inhibition was -3.86% (inactive). With `COC(=O)c1ccc2ccccc2c1OC1OC(CO)C(O)C(O)C1NC(C)=O` (stereo not given) the inhibition was -2.18% (inactive). With `O=c1[nH]c2cccnc2n1-c1ccc([N+](=O)[O-])cc1` the inhibition was -1.44% (inactive). With `Cc1ccccc1C(=O)NC(=S)NC1CC1` the inhibition was -2.2% (inactive). For `CCN(CC)C(=O)CSc1ncnc2c1cnn2-c1ccccc1`, the inhibition was -1.45% (inactive). `CCN(CC(=O)Nc1c(F)cccc1F)C(=O)c1ccc(S(=O)(=O)N2CCCCC2)cc1` was tested, and the inhibition was 0.21% (inactive). `CC(C)(CNC(=O)CNC(=O)C1CCCCC1)N1CCOCC1` was tested, and the inhibition was -3.79% (inactive). In the case of `Cc1ccc(S(=O)(=O)N2CCC(C(=O)N[C@@H](C)C(=O)NCCc3ccccc3)CC2)cc1`, the inhibition is reported as 2.54% (inactive). In the case of `COc1ccc(/C=C2\CCCC3C2=NN(C(=O)c2scnc2C)C3c2ccc(OC)cc2)cc1` (stereo not given), the inhibition is reported as -3.35% (inactive). `O=C(NCc1ccccc1Cl)C1CCN(c2ncnc3c2nc2n3CCCCC2)CC1` was tested, and the inhibition was 3.58% (inactive). `CCN1C(=O)/C(=c2\s/c(=C3\Sc4ccccc4N3C)c(=O)n2C)N(C)C1=S` was tested, and the inhibition was -0.75% (inactive). In the case of `Cn1cc(/C=C/C(=O)N2CCCC(C(=O)c3ccc(C(F)(F)F)cc3)C2)cn1` (stereo not given), the inhibition is reported as -3.26% (inactive). For `COCCNc1nc2nonc2nc1N1CCCC1c1nccs1` (stereo not given), the inhibition was 1.24% (inactive). In the case of `O=C(NCCCN1CCCCC1)C1CCCN(c2ncnc3c2nc2n3CCCCC2)C1` (stereo not given), the inhibition is reported as 4.5% (inactive). `COC(=O)c1cc2c(ccn2C)n1C` was tested, and the inhibition was -0.69% (inactive). For `CC(C)CCNC(=O)CCNS(=O)(=O)c1ccc(Cl)cc1`, the inhibition was -1.02% (inactive). With `O=C(c1ccc(Br)o1)N1CCN(CCOc2ccccc2)CC1` the inhibition was 2.69% (inactive). `Cn1ccc(=NC=C(C#N)C#N)c2ccccc21` was tested, and the inhibition was -3.88% (inactive). In the case of `CC(C)S(=O)(=O)c1csc(NC(=O)Nc2ccc(Cl)cc2)c1Cl`, the inhibition is reported as -33.1% (inactive). For `CN1CCN(C(=O)N2c3ccccc3CCc3ccccc32)CC1`, the inhibition was 3.26% (inactive). With `O=C(NCc1ccccc1)[C@H]1C[C@@H]1[C@H](NP(=O)(c1ccccc1)c1ccccc1)c1ccccc1` the inhibition was -4.27% (inactive). `CC1=C[C@H]2Cc3cc(C)cc(C)c3S(=O)(=O)[C@@H]2C=C1` was tested, and the inhibition was -3.78% (inactive). With `CC(C)(C)NC(=O)COc1ccc(CNc2ccc3[nH]c(=O)[nH]c3c2)cc1` the inhibition was -1.08% (inactive). `CCOc1ccc(N(CC(=O)NCCc2ccc(OC)cc2)S(C)(=O)=O)cc1` was tested, and the inhibition was 1.18% (inactive). In the case of `CSc1nc(-c2ccccc2)nc(C(Cl)Cl)n1`, the inhibition is reported as 3.5% (inactive). With `CCOCCCNC(=O)c1cn(CC(C)C)c(=O)c2c1c1ccccc1n2C` the inhibition was 0.47% (inactive). `CCc1c(SCCC(=O)O)nc2ccccc2c1C` was tested, and the inhibition was 2.67% (inactive). `O=C1COc2ccc(NC(=O)N3CCN(c4ccc(F)cc4)CC3)cc2N1` was tested, and the inhibition was -0.21% (inactive). With `COc1ccc(S(=O)(=O)N(CCCN2CCCC2=O)Cc2cc3c(C)ccc(C)c3[nH]c2=O)cc1` the inhibition was -0.26% (inactive). For `COC(=O)c1ccc(CSc2ccc(S(=O)(=O)N3CCCCC3)cn2)cc1`, the inhibition was -1.32% (inactive). In the case of `Cc1c(C)c2ccc(OCC(=O)N3CCN(c4cccc(Cl)c4)CC3)cc2oc1=O`, the inhibition is reported as 6.19% (inactive). `Cc1cccc(N2CCN(C(=O)CN(C)S(=O)(=O)c3ccc4c(c3)CCC(=O)N4)CC2)c1C` was tested, and the inhibition was 16.5% (active). For `COc1ccc(C2C(C#N)=C(N)Oc3n[nH]c(C)c32)cc1CN1CCN(c2ccc(F)cc2)CC1` (stereo not given), the inhibition was -1.23% (inactive). For `Cc1ccc(S(=O)(=O)N2CCC(C(=O)N[C@@H](C)C(=O)NCc3ccco3)CC2)cc1`, the inhibition was 48% (active). `O=C(/C=C/c1cccc(C(F)(F)F)c1)N1CCN(c2ccccn2)CC1` was tested, and the inhibition was -2.76% (inactive). `O=C(NC(Cc1ccc(O)cc1)C(=O)O)/C(=C/c1ccccc1)NC(=O)c1ccccc1` (stereo not given) was tested, and the inhibition was -3.61% (inactive). `O=C1NC2(CCCCCC2)C(=O)N1CCS(=O)(=O)Oc1ccccc1` was tested, and the inhibition was -0.42% (inactive). In the case of `CC1(C)CC(=O)C/C(=N\NC(=O)c2cccs2)C1`, the inhibition is reported as -2.89% (inactive). `O=C(CCCn1c(=O)c2sccc2n(CC(=O)NCC2CCCO2)c1=O)NCc1ccco1` (stereo not given) was tested, and the inhibition was 4.84% (inactive). For `Cc1cc(C)c2c(n1)sc1c(=O)n(-c3ccccc3)c(=O)[nH]c12`, the inhibition was -3.16% (inactive). With `O=C(COc1ccc2ccccc2c1)N1CCN(C(=O)c2cccs2)CC1` the inhibition was 1.27% (inactive). `CN(C)c1ccc(N/C=C/C(=O)C(F)(F)F)cc1` was tested, and the inhibition was -5.36% (inactive). With `CCOC(=O)c1cc2cc(-c3c(C(=O)OCC)oc4cc(O)cc(O)c4c3=O)ccc2o1` the inhibition was 9.58% (inactive). For `O=C(CCn1c(SCC(=O)c2ccccc2)nc2ccccc2c1=O)NCc1ccc(F)cc1`, the inhibition was 33.2% (active). In the case of `O=C(CSc1nc2ccccc2c(=O)n1-c1ccc(F)cc1)NC1CC1`, the inhibition is reported as 0.87% (inactive). For `CN=C1SC(C(=O)O)CC(=O)N1C` (stereo not given), the inhibition was -2.92% (inactive). For `Cc1ccc(N2CCN(/N=C/c3cccs3)CC2)cc1`, the inhibition was 2.05% (inactive). In the case of `O=S(=O)(NCCCN1CCOCC1)c1ccc(F)c(Cl)c1`, the inhibition is reported as 2.43% (inactive). `Cc1ccc(C2=NN(C)c3nc4ccccc4n3C2)cc1` was tested, and the inhibition was -2.83% (inactive). `O=C(CCCn1c(SCC(=O)c2ccccc2)nc2ccccc2c1=O)NCC1CCCO1` (stereo not given) was tested, and the inhibition was 2.13% (inactive). In the case of `CSc1c(SCc2ccccc2)cnn(Cc2ccccc2)c1=O`, the inhibition is reported as 15% (active). `CCc1noc(C)c1C(=O)N1CCN(S(=O)(=O)c2cccc(C(F)(F)F)c2)CC1` was tested, and the inhibition was -4.37% (inactive). With `COc1ccccc1C(=O)NC(CCSC)C(=O)N1CCN(C/C=C/c2ccccc2)CC1` (stereo not given) the inhibition was 18.2% (active). With `CCOc1ccc(S(=O)(=O)N2CCCCC2)cc1NC(=O)CN1CCCC1c1cccs1` (stereo not given) the inhibition was -2.05% (inactive).
